Test results: PubChem BioAssay (NCI)
The panel holds about 83,000 compounds, 20% with a hit somewhere; the sample as a whole holds those more often.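 48-hour exposure, single concentration, 96-well plates; percent growth endpoint where 0 means no net growth. Active: below 10.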 Active and inactive are the calls of the source.

Test system: M14 melanoma
Test: NCI-60 one-dose screen, 48 h (100 = growth as untreated, 0 = no growth, -100 = all killed)
Settings: 10 µM
Method: Growth inhibition of the M14 human tumor cell line is measured as a screen for anti-cancer activity. Cells are grown in 96 well plates and exposed to the test compound for 48 hours. Compounds are tested at a single concentration, which is 10^-5 M for most compounds. The reported endpoint is percent growth (GI% or GIPRCNT), where numbers from 0 - 100% represent growth inhibition, and numbers from -100% - 0 represent cell death. For example, a value of 40 represents 60% growth inhibition. A value of 0 means no net growth occurred over the course of the experiment. A value of -40 indicates 40% of cells at the beginning of the experiment died by the end of the experiment. A value of -100 means all cells are dead at the end of the experiment.
NCI-60 Human Tumor Cell Lines Screen was performed using the standard one-dose NCI protocol, which is described in more detail at https://dtp.cancer.gov/discovery_development/nci-60/default.htm.
Compounds with GIPRCNT values below 10 were considered active. Activity score was based on GIPRCNT using the following formula: […]
Score is 0 for GIPRCNT values of 100 or above, 50 for GIPRCNT values of 0, and 100 for GIPRCNT values of -100.

| Compound | growth |
| --- | --- |
| COc1ccc(C2OC[C@@]3(C)C4CC[C@]5(C)C(CC=C6C7CC(C)(C)CC[C@]7(C(=O)O)CC[C@]65C)[C@@]4(C)C[C@@H](O)[C@@H]3O2)cc1 (stereo not given in full) | 96.8% (inactive) |
| O=C1S/C(=C\c2ccc([N+](=O)[O-])cc2)C(=O)N1CCN1CCCCC1 | 98.6% (inactive) |
| C#C[C@]1(O)CC[C@H]2[C@@H]3CC=C4c5sc(Nc6cc(C)cc(C)n6)nc5CC[C@]4(C)[C@H]3CC[C@@]21C | -42.1% (active) |
| O=C1NC(=S)S/C1=C\c1cn(-c2ccccc2)nc1-c1ccc([N+](=O)[O-])cc1 | 20.5% (inactive) |
| O=C(Nc1ccc(OCc2ccc(F)cc2)cc1)Nc1ccc(Cl)c(C(F)(F)F)c1 | 9.01% (active) |
| CCOC(=O)C1=C(N)N(c2ccc(C)cc2)C2=C(C(=O)CC(C)(C)C2)C1c1ccccc1Br (stereo not given) | 83% (inactive) |
| CCn1c(SCC(=O)Nc2ccc(-c3nc4ccccc4[nH]3)cc2)nc2ccccc2c1=O | -87.9% (active) |
| COc1cc2oc(-c3cccc(C(=O)Nc4ccc(Cl)cc4)c3)cc(=O)c2c(OCCNC(=O)[C@@H](N)CO)c1OC | -81.8% (active) |
| O=C(CC(=O)Nc1ccc(Oc2ncnc3scc(Nc4n[nH]c(=S)s4)c23)cc1)Nc1ccc(Br)cc1 | 98.1% (inactive) |
| Cc1ccc(-c2nc(C#N)c(S(=O)(=O)N3CCN(S(C)(=O)=O)CC3)o2)cc1 | 22.6% (inactive) |
| COc1ccc(Cn2cc(C#N)c(N)c2C(C)=O)c(OC)c1 | 99.8% (inactive) |
| Cn1cc(-c2nnc(N)nc2-c2c[nH]c3ccc(F)cc23)c2cc(Br)cnc21 | 77.4% (inactive) |
| CC1(C)CC(=O)C2=C(C1)N(Cc1ccc(C(=O)O)cc1)C1=C(C(=O)CC(C)(C)C1)C2c1ccc(Cl)cc1 | 101% (inactive) |
| Cn1cc(-c2nnc(N)nc2-c2c[nH]c3ccccc23)c2cc(Br)cnc21 | 25.1% (inactive) |
| O=C(Nc1ccc(OCc2ccc(Cl)cc2)cc1)Nc1ccc(Cl)c(C(F)(F)F)c1 | 12.5% (inactive) |
| COc1ccc(Cc2nn(CC(=O)N/N=C/c3ccc([N+](=O)[O-])cc3)c(=O)c3c(C)noc23)cc1 | 70.1% (inactive) |
| COc1ccc(C(=O)COc2ccc(NC(=O)Nc3ccc(Cl)c(C(F)(F)F)c3)cc2)cc1 | 19% (inactive) |
| O=C(CN1CCN(c2ncnc3c2cnn3-c2ccccc2)CC1)Nc1ccc(Br)cc1 | 59.3% (inactive) |
| Cc1cc(N=C2NC(=O)S/C2=C\c2ccc(F)cc2)n[nH]1 | -30.7% (active) |
| O=C(c1ccccc1)c1ccc2nc(-c3ccccc3Br)[nH]c2c1 | -70.1% (active) |

| Compound | growth |
| --- | --- |
| O=C(CSc1nc2ccccc2c(=O)n1-c1ccc(Cl)cc1)Nc1ccc(-c2nc3ccccc3[nH]2)cc1 | -36.6% (active) |
| COc1ccc(C2c3sc4ccc(C)cc4c3Oc3nc(N)nc(N)c32)cc1 (stereo not given) | 74.8% (inactive) |
| COc1ccc(OC)c(-n2cc(C#N)c(N)c2C(=O)c2ccc(Cl)cc2Cl)c1 | 23.5% (inactive) |
| C#CCOc1cc(N(CC)CC)ccc1C(C(=O)NC(C)(C)C)N(C(=O)C1CCc2cc(F)ccc2O1)c1ccc(F)cc1F (stereo not given) | 43.3% (inactive) |
| CCOc1ccc(/C=N/NC(=O)Cn2nc(Cc3ccc(OC)cc3)c3onc(C)c3c2=O)cc1 | 39% (inactive) |
| Cc1ccc(COc2ccc(NC(=O)Nc3ccc(Cl)c(C(F)(F)F)c3)cc2)cc1 | 93.4% (inactive) |
| Fc1ccc(-c2csc(Nc3cccc(Nc4nc(-c5ccc(F)cc5)cs4)c3)n2)cc1 | 66.8% (inactive) |
| Cn1cc(-c2cc(N)n3nc(-c4cn(C)c5ccccc45)cc3n2)c2cc(F)ccc21 | -83.6% (active) |
| O=C(c1ccc(F)cc1)C(c1c[nH]c2ccccc12)c1c[nH]c2ccccc12 | 74.7% (inactive) |
| O=C1NC2C=CC=CC2/C1=C1/SC(=S)N(C2CC(=O)N(c3ccc(Br)cc3)C2=O)C1=O (stereo not given) | 103% (inactive) |
| CC1[C@H]2[C@H](C[C@H]3[C@@H]4CC=C5c6sc(Nc7cccc(Cl)n7)nc6CC[C@]5(C)[C@H]4CC[C@@]32C)O[C@]12CC[C@@H](C)CO2 (stereo not given in full) | 77.4% (inactive) |
| Cn1cc(-c2cc3nc(-c4c[nH]c5ccccc45)cc(N)n3n2)c2cc(Cl)ccc21 | -89.3% (active) |
| C#C[C@]1(O)CC[C@H]2[C@@H]3CC=C4c5sc(Nc6ccc(N(C)C)cc6)nc5CC[C@]4(C)[C@H]3CC[C@@]21C | -12.3% (active) |
| CC1(C)CC[C@]2(C(=O)O)CC[C@]3(C)C(=CCC4[C@@]5(C)C[C@@H](O)[C@@H]6OC(c7cccc(F)c7)OC[C@@]6(C)C5CC[C@]43C)C2C1 (stereo not given in full) | 46% (inactive) |
| O=C(c1ccc(Cl)cc1)C(c1c[nH]c2ccccc12)c1c[nH]c2ccccc12 | -71% (active) |
| Cc1cc(N=C2NC(=O)/C(=C/c3cc(C(C)(C)C)c(O)c(C(C)(C)C)c3)S2)n[nH]1 | 24.7% (inactive) |
| O=C(CSc1nc2ccccc2c(=O)n1-c1ccc(Cl)cc1)Nc1ccc(-c2nc3ccc([N+](=O)[O-])cc3[nH]2)cc1 | 32.4% (inactive) |
| Cn1cc(-c2nc(N)nnc2-c2c[nH]c3ccccc23)c2cc(Br)cnc21 | 8.68% (active) |
| COc1ccccc1-n1cc(C#N)c(N)c1C(=O)c1ccc(Cl)cc1Cl | 20.4% (inactive) |
| Nc1nnc(-c2c[nH]c3ncc(Br)cc23)c(-c2c[nH]c3ccc(Br)cc23)n1 | 34.5% (inactive) |
